Reference: PubChem BioAssay (NCI)
Where “and” joins values, the source holds several entries; their conditions need not be identical. Equal entries are not always repeated. About 79,000 compounds went through this panel and 15% of them were active in at least one assay; those are over-represented in the sample as a whole. More than one record can exist for a structure, and the calls need not agree. Calls of active or inactive are those of the source. Cut-off read from the data, not from the text of the source: active = growth inhibition above about 70%; inactive = the rest.

Assays:
[1] = NCI Yeast Anticancer Drug Screen. Data for the rad52 strain (AID 147);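 note: 0% = growth of vehicle-treated control cultures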; details: S. cerevisiae rad52 mutant growth inhibition, stronger effect = higher value
In short: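 The repair-mutant yeast strain was incubated with compounds, then growth was read and inhibition derived relative to vehicle.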

[2] = NCI Yeast Anticancer Drug Screen. Data for the wt1 strain (AID 149);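 note: 0% = growth of vehicle-treated wt1 cultures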; details: S. cerevisiae wt1 strain (SPY 50644) growth inhibition, stronger effect = higher value
In short: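 Vehicle-normalised growth inhibition; strain wt1; compound exposure.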

[3] = NCI Yeast Anticancer Drug Screen. Data for the rad50EPP+ strain (AID 151);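 note: 0% = growth of vehicle-treated control cultures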; details: S. cerevisiae rad50 mutant strain, stronger effect = higher value
In short: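 Vehicle-normalised growth inhibition; rad50EPP+ yeast strain, altered in DNA damage repair, compound-treated.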

[4] = NCI Yeast Anticancer Drug Screen. Data for the mgt1 strain (AID 153); details: S. cerevisiae mgt1 mutant growth inhibition, stronger effect = higher value
In short: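 Vehicle-normalized growth inhibition is determined in mgt1 yeast, a strain selected for a defined alteration in DNA repair or cell cycle control.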

[5] = NCI Yeast Anticancer Drug Screen. Data for the rad50 strain (AID 155);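 note: 0% = growth of vehicle-only cultures of the same strain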; details: S. cerevisiae rad50 strain growth inhibition, stronger effect = higher value
In short: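 A DNA repair-deficient yeast mutant serves as the test organism; compound-induced growth inhibition is calculated against vehicle-treated cells.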

[6] = NCI Yeast Anticancer Drug Screen. Data for the mec2-1 strain (AID 157); details: S. cerevisiae mec2-1 strain, stronger effect = higher value
In short: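 Mutant yeast (mec2-1) grown with compound; growth inhibition relative to vehicle control reported.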

[7] = NCI Yeast Anticancer Drug Screen. Data for the rad14 strain (AID 159);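 note: 0% = growth of vehicle-treated control cultures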; details: S. cerevisiae rad14 strain growth inhibition, stronger effect = higher value
In short: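 Vehicle-treated cultures served as the baseline for growth inhibition of a DNA repair-mutant yeast strain exposed to each compound.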

[8] = NCI Yeast Anticancer Drug Screen. Data for the sgs1 mgt1 strain (AID 161);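 note: 0% = growth of cultures given vehicle only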; details: S. cerevisiae sgs1 mgt1 strain, stronger effect = higher value
In short: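 Growth of a repair-deficient yeast mutant was monitored after compound treatment and expressed as inhibition relative to vehicle-treated cultures.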

[9] = NCI Yeast Anticancer Drug Screen. Data for the CLN2oe strain (AID 163);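 note: 0% = growth of vehicle-only control cultures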; details: S. cerevisiae CLN2oe strain, stronger effect = higher value
In short: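 Compounds are applied to yeast harbouring a defined cell-cycle control change; reduced growth compared with vehicle-treated controls gives the value.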

[10] = NCI Yeast Anticancer Drug Screen. Data for the cln2 rad14 strain (AID 165);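 note: 0% = growth equal to vehicle treated cultures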; details: S. cerevisiae cln2 rad14 strain, stronger effect = higher value
In short: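 Readout is yeast growth inhibition versus vehicle-treated controls, using a strain with cln2 and rad14 alterations exposed to compound.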

[11] = NCI Yeast Anticancer Drug Screen. Data for the bub3 strain (AID 167); details: S. cerevisiae bub3 mutant strain, stronger effect = higher value
In short: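 Inhibition values come from growth of compound-treated mutant yeast normalised to vehicle-treated controls.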

[12] = NCI Yeast Anticancer Drug Screen. Data for the wt2 strain (AID 169);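 note: 0% = growth of vehicle-treated yeast cultures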; details: S. cerevisiae wt2 strain growth inhibition, stronger effect = higher value
In short: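 Against vehicle-treated controls, the growth of yeast exposed to each compound was compared, and the inhibition was recorded.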

[13] = NCI Yeast Anticancer Drug Screen. Data for the mlh1 strain (AID 171);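 note: 0% = growth of vehicle-treated control cultures of the same strain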; details: S. cerevisiae mlh1 strain growth inhibition, stronger effect = higher value
In short: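 Measured: yeast growth. Reference: vehicle-treated controls. Organism: strain with a defined alteration affecting DNA damage repair or cell cycle control, treated with compound.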

[14] = NCI Yeast Anticancer Drug Screen. Data for the sgs1 strain (AID 173);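 note: 0% = growth of vehicle-only control cultures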; details: S. cerevisiae sgs1 mutant, stronger effect = higher value
In short: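 Each compound was added to cultures of the altered yeast strain. Growth was recorded, and inhibition was derived by comparison with vehicle controls.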

[15] = NCI Yeast Anticancer Drug Screen. Data for the mlh1 rad18 strain (AID 175); details: S. cerevisiae mlh1 rad18 strain growth inhibition, stronger effect = higher value
In short: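 Genetically defined yeast (DNA repair-deficient) exposed to compounds; growth inhibition determined relative to vehicle.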

[16] = NCI Yeast Anticancer Drug Screen. Data for the rad18 strain (AID 177); details: S. cerevisiae rad18 mutant growth inhibition, stronger effect = higher value
In short: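 Vehicle-treated cultures served as the baseline for scoring compound-induced growth inhibition in DNA-repair-mutant yeast.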

[17] = at 5.0 µM (retest, dose inferred, filed as 0.5)
[18] = at 50.0 µM (retest, dose inferred, filed as 5.0)

Measured: growth inhibition

O=[N+]([O-])c1cc[n+]([O-])cc1
active: [1]; at 100.0 µM 98% | [2]; at 100.0 µM 99% | [3]; at 100.0 µM 98% | [4]; at 100.0 µM 99% | [5]; at 100.0 µM 99% | [6]; at 100.0 µM 99% | [7]; at 100.0 µM 99% | [9]; at 100.0 µM 98% | [11]; at 100.0 µM 99% | [12]; at 100.0 µM 99% | [13]; at 100.0 µM 99% | [14]; at 100.0 µM 99% | [16]; at 100.0 µM 98%
26.8% (inactive) and 87.5% (active): [15]; at 50.0 µM
inactive: [1]; at 1.2 µM -3% | [1]; at 3.7 µM 2% | [1]; at 11.0 µM 4% | [1]; at 33.0 µM 32% | [2]; at 1.2 µM -6% | [2]; at 3.7 µM -6% | [2]; at 11.0 µM -10% | [2]; at 33.0 µM -14% | [3]; at 1.2 µM 1% | [3]; at 3.7 µM 11% | [3]; at 11.0 µM 12% | [3]; at 33.0 µM 48% | [4]; at 1.2 µM -1% | [4]; at 3.7 µM -4% | [4]; at 11.0 µM -3% | [4]; at 33.0 µM -16% | [5]; at 1.2 µM -6% | [5]; at 3.7 µM -6% | [5]; [17] -158% and 4% | [5]; at 11.0 µM -1% | [5]; at 33.0 µM 58% | [5]; [18] 66% and 60% | [6]; at 1.2 µM 4% | [6]; at 3.7 µM -2% | [6]; [17] -52% and 2% | [6]; at 11.0 µM 0% | [6]; at 33.0 µM -2% | [6]; [18] -19% and 38% | [6]; at 50.0 µM 52% and 57.5% | [7]; at 1.2 µM -2% | [7]; at 3.7 µM 1% | [7]; at 11.0 µM -1% | [7]; at 33.0 µM 19% | [8]; [17] -62% and -8% | [8]; [18] 40% and 54% | [9]; at 1.2 µM -3% | [9]; at 3.7 µM -4% | [9]; at 11.0 µM -2% | [9]; at 33.0 µM 5% | [10]; [17] -61% and -3% | [10]; [18] -19% and 19% | [10]; at 50.0 µM 50.1% and 7.4% | [11]; at 1.2 µM -12% | [11]; at 3.7 µM -8% | [11]; [17] -68% and 5% | [11]; at 11.0 µM 2% | [11]; at 33.0 µM 22% | [11]; [18] 13% and 33% | [11]; at 50.0 µM 9.95% and 68% | [12]; at 1.2 µM -3% | [12]; at 3.7 µM -2% | [12]; at 11.0 µM -3% | [12]; at 33.0 µM -11% | [13]; at 1.2 µM 3% | [13]; at 3.7 µM -6% | [13]; at 11.0 µM -3% | [13]; at 33.0 µM -3% | [14]; at 1.2 µM -2% | [14]; at 3.7 µM -3% | [14]; at 11.0 µM -8% | [14]; at 33.0 µM 33% | [15]; [17] -136% and 0% | [15]; [18] 33% and 53% | [16]; at 1.2 µM -2% | [16]; at 3.7 µM 0% | [16]; at 11.0 µM 3% | [16]; at 33.0 µM 16%
46.1% (inactive) and 83.2% (active): [5]; at 50.0 µM
26.7% (inactive) and 86.5% (active): [8]; at 50.0 µM

CNC(=O)OCc1c(COC(=O)NC)c(-c2ccc(Cl)cc2)n2c1CCC2
active: [2]; at 100.0 µM 84% | [4]; at 100.0 µM 98% | [5]; at 100.0 µM 97% | [6]; at 100.0 µM 87% | [7]; at 100.0 µM 98% | [9]; at 100.0 µM 94% | [10]; at 50.0 µM 84% | [11]; at 100.0 µM 94% | [12]; at 100.0 µM 97% | [13]; at 100.0 µM 98% | [14]; at 100.0 µM 89% | [15]; at 50.0 µM 74.3% | [16]; at 100.0 µM 97%
inactive: [1]; at 1.2 µM -19% | [1]; at 3.7 µM -31% | [1]; at 11.0 µM -28% | [1]; at 33.0 µM -22% | [1]; at 100.0 µM 69% | [2]; at 1.2 µM -37% | [2]; at 3.7 µM -31% | [2]; at 11.0 µM -43% | [2]; at 33.0 µM -47% | [3]; at 1.2 µM -21% | [3]; at 3.7 µM -23% | [3]; at 11.0 µM -16% | [3]; at 33.0 µM -25% | [3]; at 100.0 µM -26% | [4]; at 1.2 µM -47% | [4]; at 3.7 µM -55% | [4]; at 11.0 µM -49% | [4]; at 33.0 µM -17% | [5]; at 1.2 µM -34% | [5]; at 3.7 µM -42% | [5]; [17] 21% | [5]; at 11.0 µM -40% | [5]; at 33.0 µM -30% | [5]; [18] 11% | [5]; at 50.0 µM 56.3% | [6]; at 1.2 µM -55% | [6]; at 3.7 µM -41% | [6]; [17] 0% | [6]; at 11.0 µM -37% | [6]; at 33.0 µM -36% | [6]; [18] 6% | [6]; at 50.0 µM 44.7% | [7]; at 1.2 µM -34% | [7]; at 3.7 µM -31% | [7]; at 11.0 µM -39% | [7]; at 33.0 µM 2% | [8]; [17] 33% | [8]; [18] 69% | [8]; at 50.0 µM 57.5% | [9]; at 1.2 µM -21% | [9]; at 3.7 µM -1% | [9]; at 11.0 µM -9% | [9]; at 33.0 µM -6% | [10]; [17] 30% | [10]; [18] 38% | [11]; at 1.2 µM -53% | [11]; at 3.7 µM -69% | [11]; [17] 36% | [11]; at 11.0 µM -55% | [11]; at 33.0 µM -17% | [11]; [18] 33% | [11]; at 50.0 µM 23% | [12]; at 1.2 µM -31% | [12]; at 3.7 µM -11% | [12]; at 11.0 µM -26% | [12]; at 33.0 µM -10% | [13]; at 1.2 µM -61% | [13]; at 3.7 µM -93% | [13]; at 11.0 µM -67% | [13]; at 33.0 µM 10% | [14]; at 1.2 µM -11% | [14]; at 3.7 µM -28% | [14]; at 11.0 µM -41% | [14]; at 33.0 µM -23% | [15]; [17] 4% | [15]; [18] 5% | [16]; at 1.2 µM -28% | [16]; at 3.7 µM -30% | [16]; at 11.0 µM -53% | [16]; at 33.0 µM -42%
